Assay results taken from PubChem BioAssay AID1159580 (chemical genetic matrix, 2015).
Several values for one entry are separate records, joined by “and”; a condition that tells them apart may be missing. Equal values may be shown once. The whole screen tested about 5,500 compounds, of which about 2,000 (36%) were called active. Inconclusive results (about 18%) are left out. Cut-off read from the data, not from the text of the source: active = normalized growth mostly below about 0.91 (no sharp cut-off); inconclusive = no clear call, values can overlap the other calls; inactive = mostly above about 0.92. This is one part of the list.

Experiment: chemical genetic growth profiling, strain panel (AID 1159580);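 note: tested at 20 µM; growth read once vehicle control cultures reached saturation at 30 °C; 1 = growth at the plate median or of vehicle wells; lower values mean less growth of the strain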
Details: S. cerevisiae deletion strains, growth OD

Measured: normalized growth

CC1(C)OC(=O)NC1=O
inactive: locus YAL021C, strain ccr4, stronger effect = lower value 0.996 | locus YAL026C, strain drs2, stronger effect = lower value 0.976 | locus YAL030W, strain snc1, stronger effect = lower value 1.01 | locus YBL061C, strain skt5, stronger effect = lower value 1.02 | locus YBR009C, strain hhf1, stronger effect = lower value 1 | locus YBR021W, strain FUR4, stronger effect = lower value 0.996 | locus YBR023C, strain chs3, stronger effect = lower value 1.01 | locus YBR171W, strain sec66, stronger effect = lower value 1.01 | locus YBR229C, strain ROT2, stronger effect = lower value 0.984 | locus YBR231C, strain swc5, stronger effect = lower value 1.04 | locus YBR279W, strain paf1, stronger effect = lower value 1.01 | locus YCL011C, strain gbp2, stronger effect = lower value 1 | locus YCL016C, strain dcc1, stronger effect = lower value 1 | locus YCL029C, strain bik1, stronger effect = lower value 0.969 | locus YCL069W, strain vba3, stronger effect = lower value 1 | locus YCR088W, strain abp1, stronger effect = lower value 0.994 | locus YDL005C, strain med2, stronger effect = lower value 0.997 | locus YDL035C, strain GPR1, stronger effect = lower value 1.04 | locus YDL040C, strain nat1, stronger effect = lower value 1.01 | locus YDL074C, strain BRE1, stronger effect = lower value 0.986 | locus YDL101C, strain DUN1, stronger effect = lower value 0.981 | locus YDL134C, strain PPH21, stronger effect = lower value 1.02 | locus YDL185W, strain tfp1, stronger effect = lower value 0.979 | locus YDL192W, strain arf1, stronger effect = lower value 0.985 | locus YDR001C, strain nth1, stronger effect = lower value 0.992 | locus YDR069C, strain doa4, stronger effect = lower value 1.03 | locus YDR101C, strain arx1, stronger effect = lower value 1 | locus YDR137W, strain rgp1, stronger effect = lower value 1 | locus YDR159W, strain sac3, stronger effect = lower value 0.983 | locus YDR162C, strain NBP2, stronger effect = lower value 1.01 | locus YDR195W, strain ref2 1.01 | locus YDR297W, strain sur2, stronger effect = lower value 1.02 | locus YDR318W, strain mcm21, stronger effect = lower value 0.98 | locus YDR334W, strain swr1, stronger effect = lower value 0.993 | locus YDR335W, strain msn5, stronger effect = lower value 1.02 | locus YDR388W, stronger effect = lower value 0.98 | locus YDR392W, strain spt3, stronger effect = lower value 0.944 | locus YDR502C, strain sam2, stronger effect = lower value 0.994 | locus YEL003W, strain gim4, stronger effect = lower value 1 | locus YEL037C, strain rad23, stronger effect = lower value 0.992 | locus YEL061C, strain CIN8 (second series), stronger effect = lower value 0.991 | locus YEL061C, strain CIN8, stronger effect = lower value 0.991 | locus YER015W, strain faa2, stronger effect = lower value 1.01 | locus YER016W, strain bim1, stronger effect = lower value 1.01 | locus YER110C, stronger effect = lower value 0.965 | locus YER111C, strain swi4, stronger effect = lower value 0.993 | locus YER155C, strain BEM2 (second series), stronger effect = lower value 0.972 | locus YER155C, strain BEM2, stronger effect = lower value 0.994 | locus YER167W, strain BCK2, stronger effect = lower value 0.997 | locus YFR010W, strain ubp6, stronger effect = lower value 1.03 | locus YGL078C, strain dbp3, stronger effect = lower value 0.975 | locus YGL086W, strain mad1, stronger effect = lower value 1 | locus YGL167C, strain pmr1, stronger effect = lower value 1.01 | locus YGL173C, strain kem1, stronger effect = lower value 1.04 | locus YGL227W, strain vid30, stronger effect = lower value 0.968 | locus YGL240W, strain doc1, stronger effect = lower value 1.02 | locus YGL248W, strain PDE1, stronger effect = lower value 0.985 | locus YGL253W, strain hxk2, stronger effect = lower value 1.01 | locus YGR078C, strain PAC10, stronger effect = lower value 0.992 | locus YGR135W, strain pre9, stronger effect = lower value 0.958 | locus YGR252W, strain gcn5, stronger effect = lower value 0.969 | locus YHR013C, strain ard1, stronger effect = lower value 1.01 | locus YHR027C, strain rpn1, stronger effect = lower value 1.01 | locus YHR030C, strain SLT2, stronger effect = lower value 0.994 and 1.03 | locus YHR079C, strain IRE1 (second series), stronger effect = lower value 0.983 | locus YHR079C, strain IRE1, stronger effect = lower value 1.02 | locus YHR094C, strain hxt1, stronger effect = lower value 0.972 | locus YHR129C, strain ARP1, stronger effect = lower value 0.998 | locus YHR142W, strain chs7, stronger effect = lower value 1 | locus YHR200W, strain rpn10, stronger effect = lower value 0.981 | locus YIL066C, strain RNR3, stronger effect = lower value 0.993 | locus YIL073C, strain SPO22, stronger effect = lower value 0.952 | locus YIL125W, strain kgd1, stronger effect = lower value 0.988 | locus YIR030C, strain dcg1, stronger effect = lower value 0.972 | locus YJL092W, strain hpr5, stronger effect = lower value 0.989 | locus YJL095W, strain BCK1 (second series), stronger effect = lower value 1.01 | locus YJL095W, strain BCK1, stronger effect = lower value 0.981 and 0.994 | locus YJL115W, strain asf1, stronger effect = lower value 0.992 | locus YJL129C, strain trk1, stronger effect = lower value 0.94 | locus YJL134W, strain LCB3, stronger effect = lower value 0.992 | locus YJL154C, strain vps35, stronger effect = lower value 0.995 | locus YJL164C, strain tpk1, stronger effect = lower value 0.994 | locus YJL166W, strain qcr8, stronger effect = lower value 1.03 | locus YJL168C, strain set2, stronger effect = lower value 0.974 | locus YJL187C, strain SWE1 (second series), stronger effect = lower value 0.98 | locus YJL187C, strain SWE1, stronger effect = lower value 1.02 | locus YJR043C, strain POL32, stronger effect = lower value 1.03 | locus YJR066W, strain TOR1, stronger effect = lower value 0.957
